Source: ChEMBL document CHEMBL1961873, “Compounds: GSK PKIS; Assays: Nanosyn kinase panel” (2012)

Experiments:
[1] = target: High affinity nerve growth factor receptor (Homo sapiens) (UniProt P04629); settings: at 1 µM;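 also: each value is the mean percent inhibition of TRKA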
[2] = target: BDNF/NT-3 growth factors receptor (Homo sapiens) (UniProt Q16620); settings: at 0.1 µM
[3] = target: BDNF/NT-3 growth factors receptor (Homo sapiens) (UniProt Q16620); settings: at 1 µM
[4] = target: NT-3 growth factor receptor (Homo sapiens) (UniProt Q16288); settings: at 0.1 µM
[5] = target: NT-3 growth factor receptor (Homo sapiens) (UniProt Q16288); settings: at 1 µM
[6] = target: T1, Tyrosine-protein kinase TXK (Homo sapiens) (UniProt P42681); settings: at 0.1 µM
T1 sequence (whole entry): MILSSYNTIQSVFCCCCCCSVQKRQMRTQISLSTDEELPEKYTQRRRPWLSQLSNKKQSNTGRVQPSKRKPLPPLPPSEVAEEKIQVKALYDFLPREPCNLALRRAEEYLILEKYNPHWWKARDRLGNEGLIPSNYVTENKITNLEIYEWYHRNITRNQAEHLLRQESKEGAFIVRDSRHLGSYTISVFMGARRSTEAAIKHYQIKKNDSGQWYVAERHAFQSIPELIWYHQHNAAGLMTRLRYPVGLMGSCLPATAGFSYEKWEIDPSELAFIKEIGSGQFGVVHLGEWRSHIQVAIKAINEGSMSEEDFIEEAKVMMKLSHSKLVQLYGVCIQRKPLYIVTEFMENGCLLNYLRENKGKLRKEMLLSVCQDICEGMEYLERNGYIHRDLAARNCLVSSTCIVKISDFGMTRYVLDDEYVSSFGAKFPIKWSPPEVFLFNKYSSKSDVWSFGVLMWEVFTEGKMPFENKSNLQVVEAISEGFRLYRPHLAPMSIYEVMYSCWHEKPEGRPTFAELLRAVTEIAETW

[7] = target: T1, Tyrosine-protein kinase TXK (Homo sapiens); settings: at 1 µM
[8] = target: Non-receptor tyrosine-protein kinase TYK2 (Homo sapiens) (UniProt P29597); settings: at 0.1 µM;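 also: each value is a mean of the inhibition readings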
[9] = target: T2, Dual specificity protein kinase TTK (Homo sapiens) (UniProt P33981); settings: at 1 µM;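 also: reported figures are mean TTK inhibition at 1 µM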
T2 sequence (whole entry): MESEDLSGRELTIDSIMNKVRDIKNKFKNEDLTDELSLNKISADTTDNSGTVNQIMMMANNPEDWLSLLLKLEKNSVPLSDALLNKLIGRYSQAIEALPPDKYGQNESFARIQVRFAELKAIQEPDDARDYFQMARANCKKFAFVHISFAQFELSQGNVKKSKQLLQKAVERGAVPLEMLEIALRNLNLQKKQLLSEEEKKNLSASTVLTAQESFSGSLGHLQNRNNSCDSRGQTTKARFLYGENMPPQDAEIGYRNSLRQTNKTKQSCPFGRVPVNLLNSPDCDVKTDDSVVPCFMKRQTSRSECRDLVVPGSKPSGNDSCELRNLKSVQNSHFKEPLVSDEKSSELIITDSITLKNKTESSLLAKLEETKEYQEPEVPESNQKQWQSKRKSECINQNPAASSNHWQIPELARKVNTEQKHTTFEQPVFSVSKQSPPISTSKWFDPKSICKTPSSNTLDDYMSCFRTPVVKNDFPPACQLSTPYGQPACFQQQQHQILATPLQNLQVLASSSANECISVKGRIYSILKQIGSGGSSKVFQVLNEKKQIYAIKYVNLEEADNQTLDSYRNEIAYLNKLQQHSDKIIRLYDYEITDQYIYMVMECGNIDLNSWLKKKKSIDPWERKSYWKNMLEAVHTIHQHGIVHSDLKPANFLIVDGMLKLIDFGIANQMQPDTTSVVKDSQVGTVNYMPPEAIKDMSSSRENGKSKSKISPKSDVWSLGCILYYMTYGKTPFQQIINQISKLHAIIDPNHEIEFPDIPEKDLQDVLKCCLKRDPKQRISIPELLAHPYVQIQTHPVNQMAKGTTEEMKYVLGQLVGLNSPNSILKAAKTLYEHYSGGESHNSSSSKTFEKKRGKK

[10] = target: T3, Aurora kinase A (Homo sapiens) (UniProt O14965); settings: at 0.1 µM
T3 sequence (whole entry): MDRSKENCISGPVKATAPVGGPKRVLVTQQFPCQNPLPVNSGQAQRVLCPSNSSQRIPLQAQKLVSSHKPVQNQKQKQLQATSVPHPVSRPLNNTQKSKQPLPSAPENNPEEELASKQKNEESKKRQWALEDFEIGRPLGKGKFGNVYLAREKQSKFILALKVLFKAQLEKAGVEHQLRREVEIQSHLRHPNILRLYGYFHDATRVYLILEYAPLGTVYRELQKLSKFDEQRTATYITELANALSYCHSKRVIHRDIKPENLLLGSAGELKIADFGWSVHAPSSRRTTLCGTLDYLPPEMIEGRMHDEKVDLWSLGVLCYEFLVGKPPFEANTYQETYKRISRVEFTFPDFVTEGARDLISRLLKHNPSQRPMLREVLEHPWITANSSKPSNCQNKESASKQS

[11] = target: T3, Aurora kinase A (Homo sapiens); settings: at 1 µM
[12] = target: Aurora kinase B (Homo sapiens) (UniProt Q96GD4); settings: at 0.1 µM
[13] = target: Aurora kinase B (Homo sapiens) (UniProt Q96GD4); settings: at 1 µM
[14] = target: T4, Aurora kinase C (Homo sapiens) (UniProt Q9UQB9); settings: at 0.1 µM
T4 sequence (whole entry): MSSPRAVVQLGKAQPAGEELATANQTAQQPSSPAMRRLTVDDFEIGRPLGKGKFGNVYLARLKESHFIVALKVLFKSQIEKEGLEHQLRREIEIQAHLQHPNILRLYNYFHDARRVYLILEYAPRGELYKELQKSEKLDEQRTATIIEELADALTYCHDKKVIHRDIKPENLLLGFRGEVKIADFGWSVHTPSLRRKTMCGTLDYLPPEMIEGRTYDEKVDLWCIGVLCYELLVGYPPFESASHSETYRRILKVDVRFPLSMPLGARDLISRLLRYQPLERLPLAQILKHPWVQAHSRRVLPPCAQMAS

[15] = target: T4, Aurora kinase C (Homo sapiens); settings: at 1 µM
[16] = target: Serine/threonine-protein kinase 10 (Homo sapiens) (UniProt O94804); settings: at 0.1 µM
[17] = target: Serine/threonine-protein kinase 10 (Homo sapiens) (UniProt O94804); settings: at 1 µM
[18] = target: T5, Mitogen-activated protein kinase kinase kinase kinase 2 (Homo sapiens) (UniProt Q12851); settings: at 0.1 µM
T5 sequence (whole entry): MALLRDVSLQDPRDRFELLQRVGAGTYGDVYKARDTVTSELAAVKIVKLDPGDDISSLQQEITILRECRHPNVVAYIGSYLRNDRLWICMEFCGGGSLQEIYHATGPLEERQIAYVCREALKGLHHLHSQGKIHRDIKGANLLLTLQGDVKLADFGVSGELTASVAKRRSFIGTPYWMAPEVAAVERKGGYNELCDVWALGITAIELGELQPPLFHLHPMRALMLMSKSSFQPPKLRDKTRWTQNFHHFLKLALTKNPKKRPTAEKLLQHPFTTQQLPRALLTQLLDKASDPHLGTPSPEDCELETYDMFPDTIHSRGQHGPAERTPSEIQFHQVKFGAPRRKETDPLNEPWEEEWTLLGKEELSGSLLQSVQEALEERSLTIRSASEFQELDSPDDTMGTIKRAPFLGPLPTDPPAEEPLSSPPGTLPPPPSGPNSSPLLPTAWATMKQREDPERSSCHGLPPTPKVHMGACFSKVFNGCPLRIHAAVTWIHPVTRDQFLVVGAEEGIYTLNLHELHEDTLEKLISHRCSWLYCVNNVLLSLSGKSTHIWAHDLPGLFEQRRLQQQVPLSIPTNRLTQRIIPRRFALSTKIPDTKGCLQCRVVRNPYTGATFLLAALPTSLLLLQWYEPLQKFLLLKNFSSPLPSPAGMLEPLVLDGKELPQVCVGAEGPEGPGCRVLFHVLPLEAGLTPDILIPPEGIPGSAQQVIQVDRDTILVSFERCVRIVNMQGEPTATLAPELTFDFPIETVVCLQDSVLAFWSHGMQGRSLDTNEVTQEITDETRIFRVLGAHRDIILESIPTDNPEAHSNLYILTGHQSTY

[19] = target: T5, Mitogen-activated protein kinase kinase kinase kinase 2 (Homo sapiens); settings: at 1 µM
[20] = target: Mitogen-activated protein kinase kinase kinase kinase 4 (Homo sapiens) (UniProt O95819); settings: at 0.1 µM
Mitogen-activated protein kinase kinase kinase kinase 4 (Homo sapiens), sequence (O95819 2-1239 limits assumed): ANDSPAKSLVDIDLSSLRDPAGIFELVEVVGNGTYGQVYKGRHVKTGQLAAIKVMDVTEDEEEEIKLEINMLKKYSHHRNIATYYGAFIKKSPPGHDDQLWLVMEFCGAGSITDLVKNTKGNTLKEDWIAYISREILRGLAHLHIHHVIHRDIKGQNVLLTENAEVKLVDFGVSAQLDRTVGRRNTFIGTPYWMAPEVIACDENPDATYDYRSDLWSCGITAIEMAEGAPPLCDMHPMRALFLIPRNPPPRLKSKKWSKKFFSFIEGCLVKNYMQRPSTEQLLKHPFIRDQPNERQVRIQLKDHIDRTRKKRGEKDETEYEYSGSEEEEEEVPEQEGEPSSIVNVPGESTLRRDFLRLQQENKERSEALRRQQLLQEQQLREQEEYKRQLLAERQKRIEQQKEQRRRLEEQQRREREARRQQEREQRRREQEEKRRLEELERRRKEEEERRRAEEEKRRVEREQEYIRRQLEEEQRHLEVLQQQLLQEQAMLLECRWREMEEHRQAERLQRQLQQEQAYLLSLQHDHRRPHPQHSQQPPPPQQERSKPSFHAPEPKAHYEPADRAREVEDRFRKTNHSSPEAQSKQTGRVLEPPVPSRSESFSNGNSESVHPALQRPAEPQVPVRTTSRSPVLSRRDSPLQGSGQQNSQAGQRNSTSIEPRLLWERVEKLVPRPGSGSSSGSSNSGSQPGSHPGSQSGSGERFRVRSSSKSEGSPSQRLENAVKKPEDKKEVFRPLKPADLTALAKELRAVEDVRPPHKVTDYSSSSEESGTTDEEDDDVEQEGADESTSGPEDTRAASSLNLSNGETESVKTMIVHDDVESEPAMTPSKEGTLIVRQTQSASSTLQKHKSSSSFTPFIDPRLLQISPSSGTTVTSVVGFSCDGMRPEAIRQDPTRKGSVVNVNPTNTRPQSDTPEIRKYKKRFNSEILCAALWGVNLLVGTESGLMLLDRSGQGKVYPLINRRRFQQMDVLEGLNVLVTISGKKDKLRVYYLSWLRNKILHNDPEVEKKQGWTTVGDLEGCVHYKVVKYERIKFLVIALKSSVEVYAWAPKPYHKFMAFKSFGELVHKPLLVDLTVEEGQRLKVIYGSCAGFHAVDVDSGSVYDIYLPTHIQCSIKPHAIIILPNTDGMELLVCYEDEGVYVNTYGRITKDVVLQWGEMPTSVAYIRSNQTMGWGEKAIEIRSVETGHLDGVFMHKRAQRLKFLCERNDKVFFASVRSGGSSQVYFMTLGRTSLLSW

BDNF/NT-3 growth factors receptor (Homo sapiens), sequence (Q16620 32-822 limits assumed): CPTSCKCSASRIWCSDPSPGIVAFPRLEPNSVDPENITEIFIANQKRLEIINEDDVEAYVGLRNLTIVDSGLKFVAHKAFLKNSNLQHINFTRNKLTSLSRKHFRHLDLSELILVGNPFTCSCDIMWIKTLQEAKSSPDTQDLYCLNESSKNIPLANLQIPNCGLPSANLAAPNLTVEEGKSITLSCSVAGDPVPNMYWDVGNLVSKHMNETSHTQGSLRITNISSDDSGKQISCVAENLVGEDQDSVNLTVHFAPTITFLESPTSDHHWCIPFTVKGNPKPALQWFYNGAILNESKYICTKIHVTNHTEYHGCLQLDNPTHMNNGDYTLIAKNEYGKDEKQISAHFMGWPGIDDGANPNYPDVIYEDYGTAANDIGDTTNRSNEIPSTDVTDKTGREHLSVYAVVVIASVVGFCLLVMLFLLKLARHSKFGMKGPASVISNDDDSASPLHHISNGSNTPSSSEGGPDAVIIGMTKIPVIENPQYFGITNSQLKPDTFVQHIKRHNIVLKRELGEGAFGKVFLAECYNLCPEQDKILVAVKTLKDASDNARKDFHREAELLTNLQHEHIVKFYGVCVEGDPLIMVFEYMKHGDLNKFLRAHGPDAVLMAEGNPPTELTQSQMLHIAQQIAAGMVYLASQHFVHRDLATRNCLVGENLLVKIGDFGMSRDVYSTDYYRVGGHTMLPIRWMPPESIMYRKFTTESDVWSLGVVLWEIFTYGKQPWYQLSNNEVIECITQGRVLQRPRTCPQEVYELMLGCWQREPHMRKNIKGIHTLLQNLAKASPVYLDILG
Aurora kinase B (Homo sapiens), sequence (Q96GD4 whole entry): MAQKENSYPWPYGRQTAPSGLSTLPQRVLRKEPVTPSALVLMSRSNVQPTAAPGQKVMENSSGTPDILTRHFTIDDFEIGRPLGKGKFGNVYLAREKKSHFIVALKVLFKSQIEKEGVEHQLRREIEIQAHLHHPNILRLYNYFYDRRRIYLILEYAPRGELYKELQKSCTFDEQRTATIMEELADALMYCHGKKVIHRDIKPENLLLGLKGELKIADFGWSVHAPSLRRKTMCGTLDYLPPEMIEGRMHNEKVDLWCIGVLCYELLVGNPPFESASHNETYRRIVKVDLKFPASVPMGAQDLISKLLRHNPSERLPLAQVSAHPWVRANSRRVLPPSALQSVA
High affinity nerve growth factor receptor (Homo sapiens), sequence (P04629 33-796 limits assumed): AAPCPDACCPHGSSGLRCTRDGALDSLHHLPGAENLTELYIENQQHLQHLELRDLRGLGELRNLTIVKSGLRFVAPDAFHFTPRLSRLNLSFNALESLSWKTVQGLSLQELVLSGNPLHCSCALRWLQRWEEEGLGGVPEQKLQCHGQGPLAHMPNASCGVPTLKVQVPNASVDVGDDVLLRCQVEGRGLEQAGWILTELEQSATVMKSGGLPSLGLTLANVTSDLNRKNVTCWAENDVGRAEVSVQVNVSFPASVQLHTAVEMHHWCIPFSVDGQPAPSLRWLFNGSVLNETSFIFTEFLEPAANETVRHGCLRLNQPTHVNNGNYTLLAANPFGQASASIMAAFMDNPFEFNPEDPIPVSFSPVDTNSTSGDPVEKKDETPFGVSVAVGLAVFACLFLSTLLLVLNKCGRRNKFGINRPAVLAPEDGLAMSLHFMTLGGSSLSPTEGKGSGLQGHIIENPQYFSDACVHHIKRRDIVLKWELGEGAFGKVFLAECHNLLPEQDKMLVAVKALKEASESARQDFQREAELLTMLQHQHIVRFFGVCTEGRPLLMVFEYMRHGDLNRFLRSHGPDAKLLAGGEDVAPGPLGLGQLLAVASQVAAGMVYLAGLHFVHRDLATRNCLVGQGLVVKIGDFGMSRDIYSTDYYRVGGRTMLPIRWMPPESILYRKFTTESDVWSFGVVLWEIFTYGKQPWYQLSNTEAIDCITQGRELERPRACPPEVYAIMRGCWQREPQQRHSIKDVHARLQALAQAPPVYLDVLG
NT-3 growth factor receptor (Homo sapiens), sequence (Q16288 32-839 limits assumed): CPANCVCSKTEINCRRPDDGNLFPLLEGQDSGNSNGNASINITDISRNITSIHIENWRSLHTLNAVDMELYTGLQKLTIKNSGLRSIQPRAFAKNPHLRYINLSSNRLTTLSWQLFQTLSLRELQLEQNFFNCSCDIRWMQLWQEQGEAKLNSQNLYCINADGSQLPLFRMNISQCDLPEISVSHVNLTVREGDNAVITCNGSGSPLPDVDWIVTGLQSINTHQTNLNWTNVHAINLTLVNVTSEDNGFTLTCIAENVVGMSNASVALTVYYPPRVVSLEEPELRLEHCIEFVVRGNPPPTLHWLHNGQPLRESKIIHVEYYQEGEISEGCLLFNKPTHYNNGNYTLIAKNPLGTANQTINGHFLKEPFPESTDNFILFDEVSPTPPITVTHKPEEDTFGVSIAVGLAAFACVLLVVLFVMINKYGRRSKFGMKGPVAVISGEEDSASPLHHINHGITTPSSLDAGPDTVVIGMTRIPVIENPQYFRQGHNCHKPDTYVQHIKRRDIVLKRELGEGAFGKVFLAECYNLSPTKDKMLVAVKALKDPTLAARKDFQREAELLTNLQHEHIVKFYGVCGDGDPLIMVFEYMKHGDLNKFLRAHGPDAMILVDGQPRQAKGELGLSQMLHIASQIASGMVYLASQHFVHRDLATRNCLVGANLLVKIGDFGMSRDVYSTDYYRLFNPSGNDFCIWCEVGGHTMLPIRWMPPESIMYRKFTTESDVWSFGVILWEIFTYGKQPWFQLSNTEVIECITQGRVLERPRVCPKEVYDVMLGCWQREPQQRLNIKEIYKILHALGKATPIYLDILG
Serine/threonine-protein kinase 10 (Homo sapiens), sequence (O94804 whole entry, looked up): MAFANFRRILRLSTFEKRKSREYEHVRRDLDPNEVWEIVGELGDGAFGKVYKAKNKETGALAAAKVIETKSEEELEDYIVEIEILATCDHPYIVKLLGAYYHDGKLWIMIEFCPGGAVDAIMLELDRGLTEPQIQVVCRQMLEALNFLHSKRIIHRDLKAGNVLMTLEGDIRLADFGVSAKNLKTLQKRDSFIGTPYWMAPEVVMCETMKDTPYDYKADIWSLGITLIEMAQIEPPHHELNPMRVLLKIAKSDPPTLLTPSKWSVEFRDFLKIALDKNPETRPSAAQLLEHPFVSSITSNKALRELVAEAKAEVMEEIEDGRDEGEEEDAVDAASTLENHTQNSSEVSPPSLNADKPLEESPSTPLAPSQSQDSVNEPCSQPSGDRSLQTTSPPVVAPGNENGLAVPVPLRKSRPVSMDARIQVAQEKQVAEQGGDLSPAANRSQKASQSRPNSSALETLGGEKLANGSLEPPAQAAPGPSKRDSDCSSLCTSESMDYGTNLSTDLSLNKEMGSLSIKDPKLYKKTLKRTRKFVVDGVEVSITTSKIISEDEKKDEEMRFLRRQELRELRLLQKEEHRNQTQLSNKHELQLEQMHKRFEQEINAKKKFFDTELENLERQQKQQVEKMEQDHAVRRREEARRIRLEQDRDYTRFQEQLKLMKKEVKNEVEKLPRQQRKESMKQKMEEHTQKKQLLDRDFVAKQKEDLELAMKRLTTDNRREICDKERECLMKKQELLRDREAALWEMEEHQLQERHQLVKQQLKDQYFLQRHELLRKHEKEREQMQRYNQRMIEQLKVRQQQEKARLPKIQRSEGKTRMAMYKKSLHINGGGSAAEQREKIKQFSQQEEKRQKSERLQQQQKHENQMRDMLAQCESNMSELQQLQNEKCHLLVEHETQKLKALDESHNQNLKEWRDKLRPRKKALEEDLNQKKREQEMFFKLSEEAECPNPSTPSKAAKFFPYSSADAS

Row | SMILES | inhibition [1] | inhibition [2] | inhibition [3] | inhibition [4] | inhibition [5] | inhibition [6] | inhibition [7] | inhibition [8] | inhibition [9] | inhibition [10] | inhibition [11] | inhibition [12] | inhibition [13] | inhibition [14] | inhibition [15] | inhibition [16] | inhibition [17] | inhibition [18] | inhibition [19] | inhibition [20]
1 | ON=C1CCc2cc(-c3nc(C4CCNCC4)[nH]c3-c3ccncc3)ccc21 | -1.26% | -0.05% | -1.18% | -1.73% | -0.26% | 1.85% | 2.25% | -1.08% | 2.17% | -0.5% | 2.73% | 0.1% | 3.15% | -0.7% | 10.1% | 19.7% | 63.6% | 1.74% | 4.29% | 3.95%
2 | CCCN1CCCC(c2ccc(Nc3nc(Nc4cc(F)ccc4C(N)=O)c4cc[nH]c4n3)c(OC)c2)C1 (centres undefined) | 5.65% | 4.46% | 6.11% | 3.36% | 5.51% | 3.48% | 6.47% | -2.19% | 79.6% | 1.81% | 7.44% | -0.78% | 3.45% | -0.09% | 5.81% | 7.27% | 24.8% | 9.87% | 48.9% | 38.3%
3 | NS(=O)(=O)c1cccc(Nc2cc(-c3ccc(F)cc3)n[nH]2)c1 | 19.2% | 4.73% | 26.1% | 6.62% | 27.9% | 3.74% | 3.31% | -3.9% | – | 1.29% | 8.81% | 3.89% | 3.74% | 0.7% | 0.46% | 4.31% | 16.5% | 1.41% | 4.93% | 16.9%
4 | N#Cc1c(NC(=O)c2ccccc2F)sc2c1CCCC2 | -2.78% | -1.85% | -1.97% | 0.83% | -1.95% | -0.16% | 1.71% | 2.79% | 1.13% | -0.7% | -2.59% | -1.47% | 0.26% | -2% | 0.91% | -0.59% | 4.2% | 1.34% | 2.61% | -1.47%
